# Screening results: PubChem, National Center for Advancing Translational Sciences (NCATS)
# JMJD2A Tudor inh = blocks the human JMJD2A Tudor domain; O75164; AlphaScreen JMJD2A-Tudor / H3K4me3 peptide binding; 4.4% of 390,000 active; AID 504339; Potency, µM (doses to about 114 µM), for the others: at the top dose activity change, negative = inhibition, most hits filed as inhibitors; note: % is set by controls: 0 for no effect and ±100 for the full control effect; nearly all actives have a fitted effect of over 50% in size
# Target sequence (O75164 whole entry, looked up, the tested form may be a part): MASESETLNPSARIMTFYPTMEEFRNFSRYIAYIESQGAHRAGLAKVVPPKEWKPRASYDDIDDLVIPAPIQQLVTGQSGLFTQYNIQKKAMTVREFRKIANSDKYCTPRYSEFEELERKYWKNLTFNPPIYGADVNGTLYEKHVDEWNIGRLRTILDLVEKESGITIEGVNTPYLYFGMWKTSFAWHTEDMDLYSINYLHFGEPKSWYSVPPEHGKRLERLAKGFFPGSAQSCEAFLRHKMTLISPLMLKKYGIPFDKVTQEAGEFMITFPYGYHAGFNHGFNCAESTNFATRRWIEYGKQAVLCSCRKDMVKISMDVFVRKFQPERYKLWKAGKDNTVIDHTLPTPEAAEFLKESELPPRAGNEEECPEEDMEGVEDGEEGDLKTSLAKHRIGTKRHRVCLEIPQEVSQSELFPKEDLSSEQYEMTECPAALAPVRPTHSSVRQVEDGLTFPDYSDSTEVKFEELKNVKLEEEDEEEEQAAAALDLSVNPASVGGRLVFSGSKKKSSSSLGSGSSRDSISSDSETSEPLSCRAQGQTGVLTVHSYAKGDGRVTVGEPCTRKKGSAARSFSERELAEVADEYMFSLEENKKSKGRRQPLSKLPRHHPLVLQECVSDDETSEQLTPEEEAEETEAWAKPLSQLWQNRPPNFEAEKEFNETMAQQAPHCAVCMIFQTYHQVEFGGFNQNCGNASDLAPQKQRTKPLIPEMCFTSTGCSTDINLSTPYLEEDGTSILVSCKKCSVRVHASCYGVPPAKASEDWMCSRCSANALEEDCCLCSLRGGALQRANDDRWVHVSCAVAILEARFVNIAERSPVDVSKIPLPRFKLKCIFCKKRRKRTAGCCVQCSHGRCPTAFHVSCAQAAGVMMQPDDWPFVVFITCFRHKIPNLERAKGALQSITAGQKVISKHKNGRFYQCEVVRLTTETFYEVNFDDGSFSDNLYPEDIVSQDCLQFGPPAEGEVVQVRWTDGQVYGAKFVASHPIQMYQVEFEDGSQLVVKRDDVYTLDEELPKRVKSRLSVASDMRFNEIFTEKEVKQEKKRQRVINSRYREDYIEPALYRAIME
# BAZ2B block = inhibitors of human BAZ2B bromodomain | AID 504333 | Q9UIF8 | 4.4% of 360,000 active | AlphaScreen BAZ2B-H3K14Ac peptide displacement | Potency, µM (titrated, usually from 114 µM), for inactives: at the highest dose activity change, negative = inhibition, most hits filed as inhibitors; note: % is set by controls: 0 for no effect and ±100 for the full control effect; nearly all actives have a fitted effect of over 60% in size
#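 Inhibition is scored as reduced AlphaScreen emission. The BAZ2B/b-H3(5-23)K14Ac complex (50 nM each) in PBS pH 7.4, 0.01% Tween-20 meets compound (up to 110 uM) for 30 min at RT before bead addition.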
# PLK1 PBD block = blocks phosphopeptide binding to human PLK1 polo-box domain; P53350; Plk1 PBD binding of FITC phosphopeptide, fluorescence polarization; Potency, µM, for inactives: max response, negative = inhibition, actives largely listed as inhibitors; 2.8% of 360,000 active; note: series mostly up to about 57 µM; % is set by controls: 0 for no effect and ±100 for the full control effect; nearly all actives have a fitted effect of over 65% in size
# HP1b binding inh = blocks HP1-beta chromodomain binding to methylated histone tails. P83916. AlphaScreen HP1-beta / biotin-H3K9me3 peptide binding. Potency, µM (titrated, usually from 114 µM), for the others: top-dose activity change, negative = inhibition, usual class: inhibitors. 0.56% of 390,000 active; note: nearly all actives have a fitted effect of over 70% in size
#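 HP1-beta protein (50 nM final) preincubated 30 min at room temperature with biotinylated H3(1-18)K9me3 peptide (50 nM) in PBS pH 7.4, 0.01% Tween-20, then compound added for 30 min. AlphaScreen streptavidin donor/nickel chelate acceptor beads (10 ug/mL final), 30 min dark, luminescence read.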
# G9a block = blocks human histone lysine methyltransferase G9a | Potency, µM (titrated, usually from 102 µM), for inactives: at the top dose activity, negative = inhibition, usual class: inhibitors | 8.8% of 350,000 active | G9a H3K9 monomethylation, AlphaScreen, 2 h | AID 504332; note: % is set by controls: 0 for no effect and ±100 for the full control effect; nearly all actives have a fitted effect of over 75% in size
#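 Compounds were preincubated with 20 nM G9a for 15 min, after which biotinylated H3K9 peptide (500 nM) and SAM (20 uM) started a 2 h room-temperature reaction. Monomethylated product was quantified by antibody-based AlphaScreen chemiluminescence.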
# Sfp PPTase inh = Sfp phosphopantetheinyl transferase inhibition; Biochemical Sfp PPTase activity, qHTS; Potency, µM, for inactives: largest response in the series, negative = inhibition, most hits filed as inhibitors; 3.5% of 310,000 active; AID 1490;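 note: the enzyme is Sfp with the accession as filed and its product quenches rhodamine fluorescence; 0% = enzyme reaction without inhibitor and -100% = no enzyme wells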
#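 Sfp 15 nM + cpd, 15 min RT; start w/ rhodamine-CoA 5 uM, BHQ-2-YbbR 12.5 uM (final); 50 mM Hepes pH 7.6, 10 mM MgCl2, 0.01% NP-40, 0.01% BSA; read 525/598 nm at 0 and 30 min.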
# An asterisk follows results filed as active; u = inconclusive; x = no result shown; [ ] = dose if it differs, or a comment. This is a sample that favours compounds with a hit; in the whole collection about 12% have one here. Calls come from the whole dose curve; as a rule, active = well fitted curve in the direction sought with a large enough effect; inconclusive = small, poorly fitted or top-dose-only effect, or another doubt; inactive = no such curve, though single readings can be large; an effect the other way counts as inactive or inconclusive. Potency is the fitted concentration of half-maximal effect.
SMILES,JMJD2A Tudor inh,BAZ2B block,PLK1 PBD block,HP1b binding inh,G9a block,Sfp PPTase inh
Cc1ccc(S(=O)(=O)NC(C)C(=O)N2CCOCCOCCOCCOCC2)cc1 (stereo not given),11%,6%,0%,36%,40µM*,29%
CC1CN(CCCCSc2ccc(Cl)cc2)CC(C)O1 (stereo not given),18µM*,u,-11%,u,22µM*,-12%
O=C(CSCC(=O)OCn1nnc2ccccc2c1=O)Nc1ccc(Cl)cc1,1%,-22%,u,25%,45µM*,-10%
COc1ccccc1CNC(=O)[C@H](Cc1c[nH]c2ccccc12)NC(=O)[C@@H]1Cc2ccccc2CN1,-27%,u,-7%,26%,13µM*,23%
CN(C)Cc1ccccc1-c1nc(N(C)C)c2ccccc2n1,x,x,x,x,7%[0.501 µM],10%
S=C(Nc1ccc(Nc2ccccc2)cc1)NC1CCCCCC1,20µM*,13µM*,u,u,16µM*,u
OC(c1ccccn1)(c1ccccn1)c1ccccn1,56µM*,22µM*,3%,37%,-7%[59 µM],u
NC(=O)c1ccsc1NC(=O)CCS(=O)(=O)c1ccccc1,-11%,-21%,-7%,25%,5%[12.7 µM],11%
CC(=O)c1c(CC(=O)O)[nH]n(-c2nc3ccccc3s2)c1=O,79µM*,-9%,-22%,-4%,u,8%
Cc1ccc(NCC(=O)N/N=C/c2cccn2C)cc1,u,40µM*,-9%,-26%,x,5%
O=C(OCn1ncc(Cl)c(Cl)c1=O)c1cccc(C(F)(F)F)c1,24%,-35%,u,39%,u,13%
O=C(CSc1ccc(Cl)cc1)N1CCCC1,u,0%,24µM*,15%,3%[59 µM],-10%
Cc1[nH]c2ccccc2c1N=Nc1ccccc1F,45µM*,40µM*,4%,u,40µM*,9%
Cc1ccc(/C=C2/SC(=S)N(CCC(=O)N3CCN(C)CC3)C2=O)cc1,-22%,-10%,-8%,1%,x,-2%
O=C(O)COc1ccccc1/C=N/NC(=O)c1ccc2c(c1)OCCO2,-17%,-31%,0%,28%,35%,-1%
Cc1onc(-c2ccccc2)c1C(=O)OCCOc1ccccc1F,-10%[57.1 µM],115%,27µM*,149%,308%,-2%
O=C(O)Cc1ccc(NS(=O)(=O)c2ccc3c(c2)OCCO3)cc1,x,x,-1%,x,x,x
CC1CC(C)CN(S(=O)(=O)c2ccc(NC(=O)c3ccc(=O)[nH]c3)cc2)C1 (stereo not given),1%,2%,9%,28%,17%[12.7 µM],x
O=c1[nH]c(CN2CCN(CCO)CC2)nc2ccccc12,-8%,-2%,-2%,40%,20%[59 µM],0%
CCOC(=O)[C@H]1[C@H]2COc3ccc(C)cc3[C@@H]2N2C(=O)CN(CC3CCCO3)C(=O)[C@@]12C (stereo not given in full),-3%,-3%,1%,54%,-22%[0.501 µM],x
NC(=S)N/N=C1\CCSc2ccc(Cl)cc21,-15%,-1%,-16%,7%,u,-9%
Cc1cc(C)cc(NC(=O)Cc2csc(COc3cccc(C)c3)n2)c1,4%,u,x,44%,-1%[59 µM],x
COC(=O)N1CCC2(CCCN(Cc3ccc(C#N)cc3)C2)CC1,x,x,x,x,-21%[12.7 µM],18%
Cn1cccc1/C=N/NC(=O)CNc1ccc2ccccc2c1,56µM*,25µM*,-7%,u,4µM*,10%
COc1ccc(-c2nnc3n2N=C(c2ccccc2OC)CS3)c(OC)c1,-19%,x,x,x,x,-11%
SMILES,JMJD2A Tudor inh,BAZ2B block,PLK1 PBD block,HP1b binding inh,G9a block,Sfp PPTase inh
O=C(CSc1ncnc2sc3c(c12)CCC3)Nc1ccccc1C(=O)O,-14%,-14%,-18%,3%,12%[12.7 µM],16%
O=C(NC(=S)Nc1ccc(N2CCOCC2)cc1)c1ccc2c(c1)OCCO2,20µM*,u,8.4µM*,-25%,10µM*,-9%
COc1ccc(CN(Cc2ccccn2)S(=O)(=O)c2ccc(-n3cnnn3)cc2)cc1,-17%,-11%,-1%,17%,11%,8%
CCC(=O)N(CCC(c1ccc(C)cc1)c1ccco1)Cc1ccco1 (stereo not given),u,50µM*,-26%,-9%,u,u
C[C@H](CO)N1C[C@H](C)[C@@H](CN(C)Cc2ccncc2)Oc2c(NS(=O)(=O)c3cccs3)cccc2C1=O,-8%,x,-8%,50%,x,x
CN1CC[n+]2cnc3ccccc3c21,-5%,-14%,0%,16%,2.5µM*,u
CC(C)C[C@@H](CN)NC(=O)c1nc[nH]c1C(=O)N[C@@H](CC(C)C)C(=O)CNC[C@H](C)NC(=O)c1nc[nH]c1C(=O)N[C@@H](C)C(=O)O,79µM*,x,-14%,50%,x,x
CCCOc1ccc(CSc2ncn[nH]2)cc1,3.2µM*,1%,2.7µM*,u,13µM*,10%
COc1ccc(N2CCN(C(=O)CCNS(=O)(=O)c3ccc(C)cc3)CC2)cc1,-19%,-33%,0%,30%,50µM*,5%
COc1ccc(C(=O)CNC2=NCCC2)cc1,5%,x,-2%,48%,-31%,4%
N#Cc1nc(COc2ccc(Cl)cc2Cl)oc1N1CCN(c2ccccc2)CC1,-35%,u,-4%,-6%,-2%[2.33 µM],22%
CCN(CC)C(=O)c1sc2nc(-c3ccc(OC)cc3)cn2c1C,-19%,-39%,4%,-4%,u,-3%
CCOCCc1nn2c(=O)cc(COC(=O)c3ccccc3OC)nc2s1,9%,-4%,x,70%,15%[59 µM],x
Cc1nc2c(cnn2-c2ccccc2Cl)c(=O)n1-c1ccc(N2CCC(C)CC2)cc1,u,u,0%,-1%,50µM*,6%
NC(=O)[C@@H]1CCCNc2c(I)cc([N+](=O)[O-])cc2C(=O)N[C@@H](CO)C(=O)NCC(=O)N1,-6%,-1%,-13%,45%,79µM*,30%
Cc1cc(C)nc(NS(=O)(=O)c2ccc(NC(=O)COc3ccccc3F)cc2)n1,-13%,3%,-2%,23%,17%[12.7 µM],x
c1ccc(CCNCC2COc3ccccc3O2)cc1 (stereo not given),-14%,3%,1%,21%,10%,11%
COC(=O)c1ccc(C(=S)N2CCCCC2)cc1,-5%,-15%,-12%,26%,21%[12.7 µM],14%
COc1ccccc1N1CCN(/N=C/c2cccc(Cl)c2)CC1,50µM*,u,-5%,-27%,18µM*,0%
